Records with an inconclusive call do not appear. Active and inactive are the calls of the source. Calls come from the whole dose curve; as a rule, active = well fitted inhibition curve with a large enough effect; inconclusive = small, poorly fitted or top-dose-only effect; inactive = no such curve, though single readings can be large or run the other way.

A short description of the first assay: qHTS drug screen for cell cycle checkpoint inhibitors in PARPi-resistant BRCA-mutant ovarian cancer cell lines. (AID 1963452). The conditions noted are these: PEO1/OlaR viability, CellTiter-Glo luminescence, 96 h; measured here: PEO4 Z-AUC; stronger effect = lower value. The method, boiled down: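 PEO1, PEO4 and PEO1/OlaR ovarian cancer cells, 600 per well, exposed 96 h at 37C to a dilution series. Viability read by CellTiter-Glo luminescence, normalized to DMSO and empty wells; activity summarized as Z-AUC.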
As for `C=C1C(=O)O[C@H]2C[C@H](C)C(/C=C/C(C)=O)=CC[C@H]12`, the Z-AUC was -0.273.

Turning to `OC1CCC(Oc2cccc3cnc(Nc4ccc5nc[nH]c5c4)nc23)CC1` (configuration not stated), the Z-AUC is -0.421.

Regarding `CC1=C2[N-][C@H]([C@H](CC(N)=O)[C@@]2(C)CCC(=O)NC[C@@H](C)OP(=O)([O-])O[C@H]2[C@@H](O)[C@@H](n3cnc4cc(C)c(C)cc43)O[C@@H]2CO)[C@]2(C)N=C(C(C)=C3N=C(C=C4N=C1[C@@H](CCC(N)=O)C4(C)C)[C@@H](CCC(N)=O)[C@]3(C)CC(N)=O)[C@@H](CCC(N)=O)[C@]2(C)CC(N)=O.O.[Co+2]`, the Z-AUC is 0.294.

In the case of `CC(C)c1c(-c2ccccc2)nc2c(C#N)c[nH]n2c1=O`, the Z-AUC worked out at 0.731.

`C=C1C(=O)O[C@@H]2[C@H]3C(C)=CC[C@@]34O[C@@]4(C)CC[C@@H]12`: the Z-AUC stood at 0.342.

Take `CN(C)C/C=C/C(=O)Nc1ccc(C(=O)N2CCC[C@@H](Nc3ncc(Cl)c(-c4c[nH]c5ccccc45)n3)C2)cc1`: the Z-AUC was -2.1.

Regarding `Fc1cccc(-n2cnc3c(NCc4nc5c(F)c(F)ccc5[nH]4)nc(N4CCOCC4)nc32)c1`, the Z-AUC is -2.33.

With `O=C(/C=C\n1cnc(-c2cc(C(F)(F)F)cc(C(F)(F)F)c2)n1)NNc1cnccn1`, the Z-AUC is -1.63.

As to `CS[C@H]1SC[C@@H]2C(=O)N(C)[C@H](C(C)C)C(=O)OC[C@H](NC(=O)c3cnc4ccccc4n3)C(=O)N[C@H](C)C(=O)N(C)[C@H]1C(=O)N(C)[C@H](C(C)C)C(=O)OC[C@H](NC(=O)c1cnc3ccccc3n1)C(=O)N[C@H](C)C(=O)N2C`, the Z-AUC is -3.11.

A further assay can be described thus: qHTS assay to identify inhibitors of the type 1 interferon - major histocompatibility complex class I in skeletal muscle: Counter screen cell viability and HiBit confirmation (AID 1347412). For activity change, negative = inhibition: % is set by controls: 0 for no effect and ±100 for the full control effect. Note: nearly all actives have a fitted effect of over 60% in size. Note: potency is the fitted concentration of half-maximal effect. The conditions noted are these: iHSKM muscle cells + IFN-b, HiBiT or CellTiter-Glo, 24 h; HiBiT. Summed up:
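HLA-B*08:01–HiBiT knock-in immortalized human myoblasts (C25cl48) stimulated with 4.0 ng/ml human IFN-beta and dosed with compound in a 12-point 1:3 titration (top final 46 uM). After 24 hrs at 37 C, HiBiT lytic luminescence or CellTiter Glo ATP read out.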
(In general: qHTS replaces the single test concentration by a dilution series.)
In the case of `C=C1C(=O)O[C@H]2C[C@H](C)C(/C=C/C(C)=O)=CC[C@H]12`, the Potency is 3.13 µM (active).

Turning to `OC1CCC(Oc2cccc3cnc(Nc4ccc5nc[nH]c5c4)nc23)CC1` (configuration not stated), the Potency was 0.557 µM (active).

For `CC1=C2[N-][C@H]([C@H](CC(N)=O)[C@@]2(C)CCC(=O)NC[C@@H](C)OP(=O)([O-])O[C@H]2[C@@H](O)[C@@H](n3cnc4cc(C)c(C)cc43)O[C@@H]2CO)[C@]2(C)N=C(C(C)=C3N=C(C=C4N=C1[C@@H](CCC(N)=O)C4(C)C)[C@@H](CCC(N)=O)[C@]3(C)CC(N)=O)[C@@H](CCC(N)=O)[C@]2(C)CC(N)=O.O.[Co+2]`, the Potency is 14 µM (active).

For the compound `CC(C)c1c(-c2ccccc2)nc2c(C#N)c[nH]n2c1=O`, the Potency was 3.94 µM (active).

For the compound `C=C1C(=O)O[C@@H]2[C@H]3C(C)=CC[C@@]34O[C@@]4(C)CC[C@@H]12`, the Potency was 12.5 µM (active).

Regarding `CN(C)C/C=C/C(=O)Nc1ccc(C(=O)N2CCC[C@@H](Nc3ncc(Cl)c(-c4c[nH]c5ccccc45)n3)C2)cc1`, the Potency is 1.11 µM (active).

On to `Fc1cccc(-n2cnc3c(NCc4nc5c(F)c(F)ccc5[nH]4)nc(N4CCOCC4)nc32)c1`, for which the Potency is 0.442 µM (active).

In the case of `O=C(/C=C\n1cnc(-c2cc(C(F)(F)F)cc(C(F)(F)F)c2)n1)NNc1cnccn1`, the Potency was 0.625 µM (active).

Consider `CS[C@H]1SC[C@@H]2C(=O)N(C)[C@H](C(C)C)C(=O)OC[C@H](NC(=O)c3cnc4ccccc4n3)C(=O)N[C@H](C)C(=O)N(C)[C@H]1C(=O)N(C)[C@H](C(C)C)C(=O)OC[C@H](NC(=O)c1cnc3ccccc3n1)C(=O)N[C@H](C)C(=O)N2C`, for which the Potency is 0.0125 µM (active).

Still in this assay, the particulars now being: iHSKM muscle cells + IFN-b, HiBiT or CellTiter-Glo, 24 h; Viability; at 45.9 µM (top of the series).
In the case of `C=C1C(=O)O[C@H]2C[C@H](C)C(/C=C/C(C)=O)=CC[C@H]12`, the activity change, negative = inhibition is 64.7% (inactive).

On to `OC1CCC(Oc2cccc3cnc(Nc4ccc5nc[nH]c5c4)nc23)CC1` (configuration not stated), for which the activity change, negative = inhibition was 9.5% (inactive).

Consider `CC1=C2[N-][C@H]([C@H](CC(N)=O)[C@@]2(C)CCC(=O)NC[C@@H](C)OP(=O)([O-])O[C@H]2[C@@H](O)[C@@H](n3cnc4cc(C)c(C)cc43)O[C@@H]2CO)[C@]2(C)N=C(C(C)=C3N=C(C=C4N=C1[C@@H](CCC(N)=O)C4(C)C)[C@@H](CCC(N)=O)[C@]3(C)CC(N)=O)[C@@H](CCC(N)=O)[C@]2(C)CC(N)=O.O.[Co+2]`, for which the activity change, negative = inhibition is -18.1% (inactive).

For `CC(C)c1c(-c2ccccc2)nc2c(C#N)c[nH]n2c1=O`, the activity change, negative = inhibition was -0.422% (inactive).

For `C=C1C(=O)O[C@@H]2[C@H]3C(C)=CC[C@@]34O[C@@]4(C)CC[C@@H]12`, the activity change, negative = inhibition is 49.2% (inactive).

As to `CN(C)C/C=C/C(=O)Nc1ccc(C(=O)N2CCC[C@@H](Nc3ncc(Cl)c(-c4c[nH]c5ccccc45)n3)C2)cc1`, the activity change, negative = inhibition is 26.2% (inactive).

Turning to `Fc1cccc(-n2cnc3c(NCc4nc5c(F)c(F)ccc5[nH]4)nc(N4CCOCC4)nc32)c1`, the activity change, negative = inhibition is -14.7% (inactive).

Take `O=C(/C=C\n1cnc(-c2cc(C(F)(F)F)cc(C(F)(F)F)c2)n1)NNc1cnccn1`: the activity change, negative = inhibition is -1.81% (inactive).

In the case of `CS[C@H]1SC[C@@H]2C(=O)N(C)[C@H](C(C)C)C(=O)OC[C@H](NC(=O)c3cnc4ccccc4n3)C(=O)N[C@H](C)C(=O)N(C)[C@H]1C(=O)N(C)[C@H](C(C)C)C(=O)OC[C@H](NC(=O)c1cnc3ccccc3n1)C(=O)N[C@H](C)C(=O)N2C`, the activity change, negative = inhibition is 4.37% (inactive).

The record behind these values is PubChem BioAssay (NCATS).
